Source: PubChem BioAssay (NCI)
The panel holds about 79,000 compounds, 15% with a hit somewhere; the sample as a whole holds those more often. A number with no mark means an inactive call. Calls of active or inactive are those of the source. Cut-off read from the data, not from the text of the source: active = growth inhibition above about 70%; inactive = the rest.

Test: NCI Yeast Anticancer Drug Screen. Data for the rad52 strain (AID 147);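 note: 0% = growth of vehicle-treated control cultures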
Details: S. cerevisiae rad52 mutant growth inhibition, stronger effect = higher value
Protocol: Growth inhibition of yeast strains with defined genetic alterations is measured as a screen for potential anti-cancer activity. Selected strains with alterations in DNA damage repair or cell cycle control were exposed to compounds and growth inhibition was measured relative to vehicle treated controls. The strain used in this assay is rad52

| Structure (SMILES) | growth inhibition (at 1.2 µM) | growth inhibition (at 3.7 µM) | growth inhibition (at 11.0 µM) | growth inhibition (at 33.0 µM) | growth inhibition (at 100.0 µM) |
| --- | --- | --- | --- | --- | --- |
| O=c1ccc(N=Nc2ccccc2)ccc1O | 0% | 42% | 95% (active) | 99% (active) | 98% (active) |
| CCC(c1ccc(O)cc1)C(CC)c1ccc(OCCN)cc1 (stereo not given) | -5% | 0% | 0% | 11% | 88% (active) |
| c1ccc2c(c1)ccc1c3ccncc3ccc21 | 15% | 80% (active) | 99% (active) | 99% (active) | 95% (active) |
| NC(N)=NCCCS(=O)(=O)Nc1ccc(Nc2c3ccccc3nc3cc([N+](=O)[O-])ccc23)cc1 | -26% | 8% | 36% | 79% (active) | 91% (active) |
| c1ccc(N2N=C3N(c4ccccc4)C2N3c2ccccc2)cc1 | -19% | -14% | 4% | 57% | 93% (active) |
| O=C(/C=C\c1ccc([N+](=O)[O-])o1)Nc1ccc(Cl)cc1 | 69% | 96% (active) | 98% (active) | 98% (active) | 97% (active) |
| O=C(O)c1ccccc1.[Ag] | 72% (active) | 101% (active) | 99% (active) | 98% (active) | 98% (active) |
| Cc1cc(O)c2c(c1O)C(=O)C13C(=C2O)C(=O)C2C(O)C1C1C(O)C3C(=O)C3=C(O)c4c(O)cc(C)c(O)c4C(=O)C321 (stereo not given) | 28% | 39% | 58% | 89% (active) | 90% (active) |
